# Assay outcomes from PubChem.
# Only some compounds are listed: those with a hit (about 5.6% of all), similar ones and a draw of the others.
# RORgamma inh: qHTS for inhibitors of ROR gamma transcriptional activity | Nuclear receptor ROR-gamma (Mus musculus), P51450 | Drosophila S2 Gal4-RORgamma UAS-luciferase reporter, 20 h | Potency, µM (highest dose often 53.6 µM), inactives show top-dose activity change, negative = inhibition, most hits filed as inhibitors | 310,000 tested, 5.4% active | AID 2551, 2010; also: potency is read from the fitted curve at half-maximal effect; nearly all actives have a fitted effect of over 60% in size
#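 A Gal4/UAS one-hybrid system in insect cells: metallothionein-promoter Gal4–ROR gamma fusion plus Photinus luciferase reporter. Copper sulfate 700 uM final, 20 hr ambient incubation, luminescent detection after 10 min with reagent.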
# Six1-Eya2 inh: qHTS Assay for Inhibitors of the Six1/Eya2 Interaction | Homeobox protein SIX1 (Homo sapiens) + Protein phosphatase EYA2 (Homo sapiens), … | AlphaScreen GST-Six1/His-Eya2 binding, biochemical; stronger effect = lower value | activity change, % (test concentration not listed) | 360,000 tested, 0.56% active | AID 651725, 2012; in the data active = activity change below about -65%; inconclusive = mostly about -30% to -63%
# Target sequence (O00167 whole entry, looked up): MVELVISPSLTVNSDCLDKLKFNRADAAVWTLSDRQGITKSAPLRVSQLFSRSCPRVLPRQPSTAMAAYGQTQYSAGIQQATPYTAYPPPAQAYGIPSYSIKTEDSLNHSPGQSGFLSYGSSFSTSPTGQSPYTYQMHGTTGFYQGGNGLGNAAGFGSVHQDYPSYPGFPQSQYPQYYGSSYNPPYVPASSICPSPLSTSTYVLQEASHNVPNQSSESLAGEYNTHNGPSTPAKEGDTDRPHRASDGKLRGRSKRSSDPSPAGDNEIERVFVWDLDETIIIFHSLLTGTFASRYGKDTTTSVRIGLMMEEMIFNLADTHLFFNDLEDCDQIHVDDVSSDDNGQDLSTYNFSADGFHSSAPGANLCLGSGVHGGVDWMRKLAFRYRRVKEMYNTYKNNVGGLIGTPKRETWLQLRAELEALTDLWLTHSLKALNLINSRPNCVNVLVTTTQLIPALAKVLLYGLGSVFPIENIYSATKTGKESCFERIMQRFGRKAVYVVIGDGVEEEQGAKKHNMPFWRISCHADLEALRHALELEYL
# Target sequence (Q15475 whole entry, looked up): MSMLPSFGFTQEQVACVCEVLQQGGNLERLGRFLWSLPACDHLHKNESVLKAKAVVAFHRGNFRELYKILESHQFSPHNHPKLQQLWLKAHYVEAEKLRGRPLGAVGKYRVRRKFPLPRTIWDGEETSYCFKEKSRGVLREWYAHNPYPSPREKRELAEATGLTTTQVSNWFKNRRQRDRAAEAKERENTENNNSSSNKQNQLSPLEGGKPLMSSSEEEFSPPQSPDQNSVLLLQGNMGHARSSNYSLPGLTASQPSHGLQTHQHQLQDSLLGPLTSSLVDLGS
#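 Six1/Eya2 binding was read as AlphaScreen signal after compounds were pinned into GST-Six1 plus His-tagged Eya2 (5X stock 250/500 nM) in pH 8.0 Tris/NaCl/TCEP buffer, beads added, then incubated 1 h, 37 C, dark.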
# Gal4-VP16 FLuc: VP16 counterscreen qHTS for inhibitors of ROR gamma transcriptional activity | 310,000 tested, 3.5% active | Drosophila S2 Gal4-VP16 UAS-luciferase, luminescence, 20 h | Potency, µM (series often up to 53.6 µM), inactives show top-dose activity, negative = inhibition, most hits filed as inhibitors | AID 2546, 2010;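 also: Gal4-VP16 expression switched on by copper sulfate through the metallothionein promoter; potency is read from the fitted curve at half-maximal effect; nearly all actives have a fitted effect of over 50% in size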
# CtBP-E1A blk: qHTS Assay for Inhibitors of the CtBP/E1A Interaction; CtBP / adenovirus E1A interaction (AlphaScreen); AlphaScreen GST-E1A/His-CtBP binding, 1536-well; stronger effect = lower value; activity change, % (test concentration not listed); 340,000 tested, 0.49% active; in the data active = activity change below about -65%; inconclusive = mostly about -30% to -63%
#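 GST-E1A and His-tagged CtBP (125 nM each as 5X stock) were preincubated with pin-transferred compound for 2 h at 37 °C in the dark, then glutathione donor and nickel acceptor beads were added for 1 h before AlphaScreen reading.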
# PKM2 activator: qHTS Assay for Activators of Human Muscle isoform 2 Pyruvate Kinase; Pyruvate kinase PKM (Homo sapiens), P14618; purified PKM2, Kinase-Glo ATP luminescence, activation; response scale: 0% is enzyme alone, no compound; Potency, µM (highest dose often 57.5 µM), without a hit: at the top dose activation, usual class: activators; 260,000 tested, 0.34% active; also: potency is read from the fitted curve at half-maximal effect; nearly all actives have a fitted effect of over 55% in size
#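 Purified hPK-M2 (>95%) run at intermediate activity with 0.1 mM ADP and 0.5 mM PEP in 50 mM imidazole pH 7.2, KCl, MgCl2; 1 h room temperature. ATP formed read by Kinase-Glo luminescence; normalized to uninhibited and no-enzyme controls.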
# Active calls of the source: *; ? = inconclusive; . = not tested or not shown; [ ] = remark or other dose. Unless noted, calls follow the shape of the dose curve; as a rule, active = well fitted curve in the direction sought with a large enough effect; inconclusive = small, poorly fitted or top-dose-only effect, or another doubt; inactive = no such curve, though single readings can be large; an effect the other way counts as inactive or inconclusive. % is scaled to controls: 0 for no effect and ±100 for the full control effect.
SMILES,RORgamma inh,Six1-Eya2 inh,Gal4-VP16 FLuc,CtBP-E1A blk,PKM2 activator
CCn1cc(C(=O)O)c(=O)c2cc(F)c(N3CCN(C(=S)NC(=O)c4c(OC)cccc4OC)CC3)cc21,4%,-6,-7%,0,.
O=C(NCCc1ccccc1)C(=O)Nc1ccc([N+](=O)[O-])cc1,2%,3,-3%,11,-2%
Cc1csc(NC(=O)c2cc(C)nc3ccccc23)n1,11µM*,-2,-13%,-11,-1%
O=C(CSc1nc(CCC2CCCC2)nc2ccccc12)NCc1ccc2c(c1)OCO2,16µM*,10,?,6,5%
Fc1ccccc1/C=N/n1c(C2CCCCC2)n[nH]c1=S,11µM*,-4,?,9,.
Cc1ccc(NCC(=O)c2ccccc2)cc1Cl,6%,2,-2%,2,0%
CN(CC(=O)Nc1ccccc1Br)C(=O)c1cc(S(=O)(=O)N(C)C)ccc1N1CCCC1,.,-13,.,6,.
Cc1cc(NC(=O)COC(=O)[C@@H]2CCCN2C(=O)c2cccs2)no1,.,10,.,0,.
COc1ccc(/C=N/NC(=S)Nc2ccccc2)cc1COc1ccc(F)cc1F,0.63µM*,-14,1µM*,-5,5%
CC(=O)N1c2ccc(S(=O)(=O)NCC3CCC(C(=O)Nc4ncccc4C)CC3)cc2CC1C (stereo unspecified),-1%,0,-3%,-1,.
CCOc1ccc(C2=CS/C(=C(\C#N)c3nnc4n3CCCCC4)N2CC)cc1,18%,0,-6%,7,-1%
Cc1ccc(N2C(=O)c3ccccc3C2O)nc1 (stereo unspecified),7.1µM*,.,?,.,-70%
COc1cc(/C=N/NC(=Nc2ccc(C)cc2)c2nc3ccccc3s2)ccc1O,7.1µM*,-5,?,-8,-2%
Cc1occc1C(=O)N/N=C/c1ccc(Br)s1,6.3µM*,-7,10µM*,-4,-27%
Cc1ccc(C(=O)NCC(=O)OCC(=O)Nc2ccccc2C#N)s1,-11%,0,-1%,2,3%
COc1cccc(/C=N/Nc2nc3ccccc3[nH]2)c1O,0.71µM*,-8,2.2µM*,.,-9%
Cc1cc(C(=O)Nc2ccccc2N2CCOCC2)ccc1[N+](=O)[O-],-21%,0,-7%,4,10%
CCOc1ccc(C(Nc2cccnc2)c2cc(Cl)c3cccnc3c2O)cc1 (stereo unspecified),5.6µM*,?,?,-68*,0%
CCOC(=O)C1(Cc2ccc(Cl)cc2)CCN(Cc2nccn2CC)CC1,3.2µM*,-5,13µM*,-15,7%
Cc1cccc(NC(=O)c2nc[nH]c2C(=O)N[C@@H](CC(C)C)C(=O)OC(C)(C)C)c1,5.6µM*,-4,10µM*,0,-4%
COc1ccc(CNC(=O)CSc2nn3c(=O)c(C(C)(C)C)nnc3s2)cc1OC,3.5µM*,-6,2%,-1,0%
Cc1nc(C)c(C(=O)NCc2ccc(Cl)cc2)o1,38%,3,?,0,0%
CC(=O)c1ccc(NC(=O)c2cn(C)c(=O)c3ccccc23)cc1,.,-9,.,2,.
COc1ccc(-c2nc3ccccc3c(=O)n2N)cc1,17%,5,3%,-7,2%
Cn1c(-c2ccccc2)cnc1SCC(=O)N1CCCc2ccccc21,?,-15,?,-4,-6%
SMILES,RORgamma inh,Six1-Eya2 inh,Gal4-VP16 FLuc,CtBP-E1A blk,PKM2 activator
CCOc1ccc(N(CC(=O)NC2CC3CCC2C3)S(=O)(=O)c2ccc(C)cc2)cc1 (stereo unspecified),0%,-17,-4%,-8,-2%
CCOC(=O)c1cc(OC(C)=O)c2ccc(OC)c(OC)c2c1,.,3,.,3,.
Cc1cc(=O)oc2cc(OCCSCCN3CCCCC3)ccc12,-2%,-1,0%,.,-5%
CCOc1ccc(NC(=S)N(CCCN2CCOCC2)Cc2cn(C)c3ccccc23)cc1,13µM*,-24,?,-23,0%
COc1cc(O)c(C(CC(=O)N2CCCC(C)C2)c2ccc(N(C)C)cc2)c(OC)c1 (stereo unspecified),2µM*,?,-9%,?,-1%
COc1cccc(CS(=O)(=O)c2nnnn2-c2ccc(F)cc2Br)c1,-1%,.,5%,.,.
Oc1ccc(Cl)cc1-c1cc(-c2ccccc2Cl)[nH]n1,4.5µM*,1,10µM*,5,5%
Nn1c(SCC(=O)NC2CCS(=O)(=O)C2)nc2scc(-c3ccccc3)c2c1=O (stereo unspecified),.,-1,.,-26,.
COc1ccc(C(=O)N/N=C/c2cccc3cccnc23)cc1,0.56µM*,-90*,2.2µM*,-93*,1%
COc1ccccc1C(=O)N1CCCC(C)(C(=O)NS(=O)(=O)C2CC2)C1 (stereo unspecified),.,11,.,-16,.
O=C(Nc1ccc(S(=O)(=O)Nc2nccs2)cc1)c1cccc(N2C(=O)c3ccccc3C2=O)c1,31%,-25,-5%,-3,6%
O=C(NCCNC(=O)c1ccccc1Br)c1cccnc1,.,7,.,-6,2%
COc1ccc(CNc2ccnc(-c3ccccc3Cl)n2)c(OC)c1,44%,.,-14%,.,.
Cn1c(-c2sc3cc(C(F)(F)F)cnc3c2-c2cccs2)n[nH]c1=S,2.8µM*,-5,-7%,-2,3%
NC(=O)c1ccc(NC(=O)COC(=O)c2c3c(nc4ccccc24)/C(=C\c2cccs2)CCC3)cc1,4.5µM*,1,5µM*,.,5%
C/C(=N\NC(=S)Nc1ccccc1C)c1cc2ccccc2o1,1.3µM*,-22,7.1µM*,?,1%
O=C(O)C1C2C=CC(O2)C1C(=O)Nc1ccc(S(=O)(=O)Nc2ccccc2)cc1 (stereo unspecified),?,0,?,2,28µM*
O=C(Nc1ccon1)C(Sc1ccccc1)c1ccccc1 (stereo unspecified),?,2,10%,2,-1%
COc1ccc(CC(N)c2csc(Nc3nccc(C(F)(F)F)n3)n2)cc1 (stereo unspecified),.,-7,.,-17,.
N#CC1=C(N)SC(N)=C(C#N)C1C1CC=CCC1 (stereo unspecified),16µM*,1,?,4,3%
COC(=O)C(Cc1csc2ccc(Cl)cc12)NC(=O)c1ccc(Cl)cc1 (stereo unspecified),-3%,7,-4%,4,1%
CN(Cc1ccco1)c1cc(-c2ccoc2)ncn1,-5%,.,6%,.,.
